The results in this text go back to PubChem BioAssay (NCI).

Among the test systems are HCT-15 colon; HT29 colon; SNB-19 CNS; U251 CNS; PC-3 prostate; SK-MEL-5 melanoma; UACC-62 melanoma; LOX IMVI melanoma; SK-MEL-28 melanoma; SK-MEL-2 melanoma; EKVX NSCLC; SN12C renal; UO-31 renal; TK-10 renal; ACHN renal; CAKI-1 renal; CCRF-CEM leukemia; MOLT-4 leukemia; A498 renal.
Common to all, as to experiment: NCI-60 one-dose screen, 48 h (100 = growth as untreated, 0 = no growth, -100 = all killed)
What all share (settings): 10 µM unless noted

About 83,000 compounds went through this panel and 20% of them were active in at least one assay; those are over-represented in the sample as a whole.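 Single-dose data. Exposure time 48 hours. Values below 10 considered active.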 A number with no mark means an inactive call. Calls of active or inactive are those of the source.

With `O=C(CSc1nnc(-c2ccc(Cl)cc2)n1-c1ccccc1)Nc1cccc(Cl)c1`, the growth with HCT-15 colon is 79.5%; in the test with HT29 colon, 71.6%; in the test on SNB-19 CNS, 80.2%; with U251 CNS, 50.2%; with PC-3 prostate it was 75.5%; in the test on SK-MEL-5 melanoma, 96.4%. The growth was 97.7% in the test with UACC-62 melanoma; 7.5% (active) in the test on LOX IMVI melanoma; 97.8% with SK-MEL-28 melanoma; 101% with SK-MEL-2 melanoma; 62.3% in the test with EKVX NSCLC; 25.4% in the test with SN12C renal. Also, the growth in the test with UO-31 renal is 12.6%; in the test with TK-10 renal, 75.1%; in the test on ACHN renal it was 9.9% (active); in the test with CAKI-1 renal, 64.9%; in the test on CCRF-CEM leukemia it was 78.3%; in the test with MOLT-4 leukemia, 85.6%.
With `CS(=O)(=O)c1ccc(-n2cc(/C=N/O)c(-c3ccccc3)n2)cc1`, the growth in the test on HCT-15 colon was 76.6%; with HT29 colon, 97.4%; in the test on SNB-19 CNS, 71.2%; in the test with U251 CNS it was 72.1%; with PC-3 prostate, 71%; in the test on SK-MEL-5 melanoma, 21.2%. The growth was 66.6% in the test with UACC-62 melanoma; -79.5% (active) in the test on LOX IMVI melanoma; 93.3% with SK-MEL-28 melanoma; 92.3% with SK-MEL-2 melanoma; 81.7% in the test on EKVX NSCLC; 89.5% in the test on SN12C renal. The growth in the test with UO-31 renal was 76%; with TK-10 renal, 92.5%; with ACHN renal, 78.4%; with CAKI-1 renal, 73.8%; in the test with A498 renal, 83.7%; with CCRF-CEM leukemia, 33.8%. Besides, the growth in the test with MOLT-4 leukemia is 28.7%.
Turning to `CN1CCN(Cc2ccc(NC(=O)c3cncc(C#Cc4cnn5cccnc45)c3)cc2C(F)(F)F)CC1`, the growth is 4.11% (active) in the test on HCT-15 colon; 17.5% with HT29 colon; 29% with SNB-19 CNS; 30.8% with PC-3 prostate; 17.7% in the test with SK-MEL-5 melanoma; 23.8% in the test on UACC-62 melanoma. Also, the growth was -33.3% (active) with LOX IMVI melanoma; 12.1% in the test on SK-MEL-28 melanoma; 46.6% with EKVX NSCLC; 8.93% (active) in the test on SN12C renal; 22.3% with UO-31 renal; 32.8% in the test with TK-10 renal. Moreover, the growth with ACHN renal was 11.2%; with CAKI-1 renal it was 21.6%; in the test with CCRF-CEM leukemia, 2.51% (active); in the test with MOLT-4 leukemia it was 6.57% (active).
Turning to `C=C(C)[C@@H]1CC[C@]2(C(=O)NCCCCCN(CCC#N)CCC#N)CC[C@]3(C)[C@H](CC[C@@H]4[C@@]5(C)CCC(=O)C(C)(C)[C@@H]5CC[C@]43C)[C@@H]12`, the growth in the test on HCT-15 colon was 105%; in the test with HT29 colon it was 108%; in the test on SNB-19 CNS, 107%; in the test on U251 CNS it was 115%; with PC-3 prostate, 92.3%; in the test with SK-MEL-5 melanoma, 99.5%. In addition, the growth was 84% in the test on UACC-62 melanoma; 87.8% with LOX IMVI melanoma; 108% with SK-MEL-28 melanoma; 106% in the test with SK-MEL-2 melanoma; 75.2% in the test with EKVX NSCLC; 71.6% in the test with UO-31 renal. In addition, the growth in the test on TK-10 renal is 74.7%; in the test on ACHN renal it was 98.7%; in the test on CAKI-1 renal, 61.1%; in the test with A498 renal, 48.9%; in the test with MOLT-4 leukemia it was 92%.
For `Cc1ccc(-n2c(/C=C3\C(=O)Nc4ccccc43)ccc2CO)cc1`, the growth is 31.2% in the test on HCT-15 colon; 60.7% in the test on HT29 colon; 81% with SNB-19 CNS; 77.8% in the test with U251 CNS; 66.5% in the test on PC-3 prostate; 73.7% in the test with SK-MEL-5 melanoma. Besides, the growth in the test with LOX IMVI melanoma is 62.5%; with SK-MEL-28 melanoma, 70.9%; in the test on SK-MEL-2 melanoma, 81%; with EKVX NSCLC, 79.8%; in the test on SN12C renal, 88.2%; in the test with UO-31 renal, 65%. Further, the growth is 118% in the test with TK-10 renal; 76.5% in the test on ACHN renal; 55.9% in the test on CAKI-1 renal; 47% with A498 renal; 54.9% in the test with CCRF-CEM leukemia; 43.8% in the test with MOLT-4 leukemia.
Regarding `O=C(Nc1nc2ccc([N+](=O)[O-])cc2s1)Nc1ccccc1Cl`, the growth in the test on HCT-15 colon is 29.5%; in the test with HT29 colon, 53.6%; in the test on SNB-19 CNS, 21.7%; with U251 CNS, 29.2%; with PC-3 prostate it was 17.3%; in the test on SK-MEL-5 melanoma, -22.5% (active). For the same compound, the growth in the test with UACC-62 melanoma is 6.62% (active); in the test with SK-MEL-28 melanoma, 49.5%; in the test on SK-MEL-2 melanoma, 9.56% (active); in the test with SN12C renal, 10.4%; with UO-31 renal, 31.8%; in the test with TK-10 renal, 40.1%. For the same compound, the growth in the test with ACHN renal is 42.7%; with CAKI-1 renal, 21.8%; in the test on CCRF-CEM leukemia, 28.9%; with MOLT-4 leukemia, 21.8%.
As for `O=C(Nc1cccc(Cl)c1)Nc1nc2ccc([N+](=O)[O-])cc2o1`, the growth with HCT-15 colon was 13.7%; in the test on HT29 colon it was 14.3%; with SNB-19 CNS, 19.7%; with U251 CNS, 6.13% (active); in the test with PC-3 prostate, 5.64% (active); in the test on SK-MEL-5 melanoma, -13% (active). For the same compound, the growth with UACC-62 melanoma is 2.02% (active); with SK-MEL-28 melanoma, 26%; with SK-MEL-2 melanoma, 3.62% (active); in the test with EKVX NSCLC it was 16.7%; with SN12C renal, 16.8%; in the test with UO-31 renal, 24%. Besides, the growth was 8.49% (active) in the test on TK-10 renal; 23% in the test with ACHN renal; 15.8% with CAKI-1 renal; 10.5% in the test on CCRF-CEM leukemia; 9.15% (active) in the test with MOLT-4 leukemia.
For `CC(c1ccccc1)N1CSc2nc3ncncc3n2C1` (centres undefined), the growth in the test on HCT-15 colon was 37.3%; in the test on HT29 colon, 30.4%; with SNB-19 CNS, 99.5%; in the test on U251 CNS it was 70.6%; with PC-3 prostate, 42.4%; with SK-MEL-5 melanoma it was 49.3%. Further, the growth is 20.6% with UACC-62 melanoma; 10.1% with LOX IMVI melanoma; 96.9% in the test with SK-MEL-28 melanoma; 57.2% in the test on SK-MEL-2 melanoma; 68.8% in the test on SN12C renal; 47.6% in the test with UO-31 renal. In addition, the growth in the test with TK-10 renal was 42.6%; in the test with ACHN renal it was 45.2%; in the test on CAKI-1 renal it was 27.2%; with A498 renal it was 85.8%; in the test on CCRF-CEM leukemia, 23.1%; in the test on MOLT-4 leukemia it was 18.2%.
